For 17 molecules, growth results are on record in PubChem BioAssay (NCI).

The structures appear in SMILES notation. The panel holds about 83,000 compounds, 20% with a hit somewhere; the sample as a whole holds those more often.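 48-hour exposure, single concentration, 96-well plates; percent growth endpoint where 0 means no net growth. Active: below 10.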 Unmarked numbers belong to inactive results. Activity calls are given as the source filed them.

Test systems include T-47D breast; BT-549 breast; MDA-MB-435 melanoma; SW-620 colon; HCT-116 colon; KM12 colon; MCF7 breast; HCC-2998 colon.
Test in all cases: NCI-60 one-dose screen, 48 h (100 = growth as untreated, 0 = no growth, -100 = all killed)
What all share (conditions): 10 µM unless noted

Consider `O=C1c2c(c3c4ccccc4[nH]c3c3ccc4ccccc4c23)C(=O)N1CCN1CCNCC1`, for which the growth with T-47D breast is 55.8%; with BT-549 breast it was 93.5%; in the assay with MDA-MB-435 melanoma it was 80.9%; with SW-620 colon, -54.9% (active); in the assay with HCT-116 colon, -81.3% (active); with KM12 colon, 36.3%.
`COC(=O)/C=C1/SC(=Nc2cccc(OC)c2)N(CCc2c[nH]c3ccc(O)cc23)C1=O`: the growth in the assay on T-47D breast is 42.2%; in the assay on BT-549 breast, 33.1%; in the assay on SW-620 colon it was 56.1%; in the assay with MCF7 breast it was 20.4%; with HCT-116 colon, 34.3%; in the assay with HCC-2998 colon, 65.1%. In the assay with KM12 colon, the growth is 53.5%.
`COc1cc(-c2cncn2-c2ccc(-c3nc4ccc(F)cc4s3)cc2)ccc1F`: the growth in the assay with T-47D breast is 76.3%; in the assay on BT-549 breast it was 85.3%; in the assay on SW-620 colon, 54.3%; in the assay on MCF7 breast, 64.3%; in the assay with HCT-116 colon it was 37.7%; in the assay on HCC-2998 colon, 80.2%. The growth in the assay on KM12 colon is 81.7%.
As to `CCC(C)N(CCNc1cc(OC)cc2cccnc12)CC(C)C` (configuration not stated), the growth is 6.53% (active) with T-47D breast; 106% with BT-549 breast; 85.5% in the assay with SW-620 colon; 12.6% in the assay with MCF7 breast; 66.9% with HCT-116 colon; 96% in the assay with HCC-2998 colon. In addition, the growth with KM12 colon was 97.5%.
For `Clc1cc(Cl)c(Cl)c(-c2nnc(SCc3ccncc3Br)o2)c1`, the growth was 96.1% in the assay on T-47D breast; 99% in the assay with BT-549 breast; 96.5% in the assay on SW-620 colon; 91.8% with MCF7 breast; 88.8% in the assay on HCT-116 colon; 58.6% in the assay on HCC-2998 colon. The growth with KM12 colon was 96.2%.
Regarding `CCOC(=O)c1nn(-c2ccc(S(N)(=O)=O)cc2)c2nc(C)cc(=O)n12`, the growth in the assay on T-47D breast is 106%; with BT-549 breast it was 106%; in the assay with SW-620 colon, 106%; in the assay with MCF7 breast, 92.4%; in the assay on HCT-116 colon, 106%; with HCC-2998 colon, 109%. The growth in the assay on KM12 colon is 102%.
For the molecule `O=C(CSc1nc2ccc([N+](=O)[O-])cc2[nH]1)Nc1ccc([N+](=O)[O-])cc1`, the growth with T-47D breast is 3.64% (active); in the assay with BT-549 breast, 7.77% (active); in the assay with SW-620 colon, 31.9%; with MCF7 breast, 16%; in the assay on HCT-116 colon it was 9.88% (active); in the assay on HCC-2998 colon it was 31.1%. The growth with KM12 colon is 21.8%.
`C=CCn1c(SCC(=O)Nc2ccc(C(=O)/C=C/c3ccc(Cl)cc3)cc2)nnc1-c1ccc(Br)cc1`: the growth in the assay on T-47D breast is 88.9%; in the assay on BT-549 breast it was 87.4%; with SW-620 colon it was 82.5%; in the assay with MCF7 breast, 13.4%; in the assay on HCT-116 colon, -80.4% (active); in the assay on HCC-2998 colon it was 93.8%. In addition, in the assay on KM12 colon, the growth was 69.9%.
In the case of `Nc1c(C(=O)Nc2ccccc2F)sc2nc3c(cc12)CCCC3`, the growth in the assay with T-47D breast is 41.9%; in the assay on BT-549 breast, 56.8%; in the assay with SW-620 colon, 25.3%; in the assay with MCF7 breast, 18%; with HCT-116 colon, 23.7%; in the assay with HCC-2998 colon it was 57.7%. For the same molecule, the growth in the assay with KM12 colon was 27.6%.
Take `CCCCCN1C(=O)/C(=c2\sc3n(c2=O)C2C(NN=3)N(CC)C(=O)N2CC)c2ccccc21` (configuration not stated): the growth with T-47D breast was 23.3%; with BT-549 breast it was 19.5%; in the assay on SW-620 colon, -42.1% (active); in the assay with MCF7 breast it was 12%; in the assay with HCT-116 colon, -72.1% (active); with HCC-2998 colon it was -17.1% (active). Also, the growth in the assay on KM12 colon was -52.9% (active).
In the case of `CC(C)c1ccc(Cc2cnc(NC(=O)c3cc(Br)cs3)s2)cc1`, the growth is 30.3% in the assay with T-47D breast; 42.8% with BT-549 breast; 28.3% in the assay with SW-620 colon; 11.7% in the assay with MCF7 breast; 26.1% in the assay on HCT-116 colon; 64% in the assay with HCC-2998 colon. Also, the growth in the assay with KM12 colon is 20.7%.
As for `CC(=O)c1c(C)nc(SCC(=O)Nc2cccc(O)c2)n1-c1ccc(Cl)cc1`, the growth with T-47D breast was 95.9%; in the assay on BT-549 breast it was 93.1%; in the assay on SW-620 colon it was 87.3%; in the assay on MCF7 breast it was 91.1%; with HCT-116 colon, 94.8%; in the assay on HCC-2998 colon, 99.3%. Moreover, the growth in the assay with KM12 colon is 93.7%.
Regarding `COc1ccc(Cc2cnc(NC(=O)c3cc(C)oc3C)s2)cc1`, the growth in the assay on T-47D breast was 31.8%; with BT-549 breast, 50.7%; with SW-620 colon it was 27.9%; with MCF7 breast it was 21.6%; in the assay on HCT-116 colon, 25.1%; with HCC-2998 colon it was 60.9%. In addition, in the assay with KM12 colon, the growth is 25.4%.
On to `COC(=O)CC[C@H](C)[C@H]1CC[C@H]2[C@@H]3CC[C@@H]4CC5(CC[C@]4(C)[C@H]3CC(=O)[C@]12C)Nc1ccccc1NC5=NC(C)(C)C` (some centres not stated), for which the growth with T-47D breast was 82.3%; with BT-549 breast, 95.4%; in the assay on SW-620 colon, 69.7%; with MCF7 breast it was 58.5%; in the assay on HCT-116 colon it was 28.3%; with HCC-2998 colon it was 107%. Moreover, the growth in the assay on KM12 colon was 83%.
Take `COc1ccc(C(C)=O)cc1S(=O)(=O)Nc1c(N)nc(SC)[nH]c1=O`: the growth with T-47D breast was 116%; with BT-549 breast it was 117%; in the assay with MDA-MB-435 melanoma, 97.7%; with SW-620 colon, 101%; in the assay on HCT-116 colon, 100%; in the assay with KM12 colon, 96.7%.
Consider `COCCn1cc(-c2nc(-c3cc4cccnc4[nH]3)cs2)c2cc(OC)ccc21`, for which the growth in the assay with T-47D breast is -12.4% (active); in the assay with BT-549 breast, 1.78% (active); with SW-620 colon it was 48.4%; in the assay on MCF7 breast it was 0.765% (active); in the assay with HCT-116 colon, 30.3%; in the assay with HCC-2998 colon, 57.6%. In addition, the growth in the assay with KM12 colon was 1.17% (active).
With `N#Cc1c(-c2ccccc2)cc(-c2ccccc2)n(CCCC(=O)Nc2ccccc2N)c1=O`, the growth in the assay on T-47D breast was 64.1%; in the assay with BT-549 breast, 55.4%; with SW-620 colon, 35%; in the assay with MCF7 breast, 36%; in the assay with HCT-116 colon it was 45%; with HCC-2998 colon, 85.7%. The growth in the assay with KM12 colon was 42.3%.
